Assay outcomes deposited in PubChem by several laboratories.
VLA-4 inh = inhibition in a human VLA-4 binding assay | P13612 | VLA-4 expressing cells, ligand binding flow cytometry | inhibition, % (about 7 µM as worked out from the volumes in the protocol) | 330,000 compounds, 0.2% hits | AID 2557; in the data active = inhibition above about 50%
GRK2 aptamer HTS = human GRK2 inhibition via aptamer displacement; 330,000 compounds, 0.59% hits; AID 488847; P25098; inhibition of aptamer binding, % at 10 µM; bead flow cytometry, FAM-aptamer displacement from GRK2;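 active = inhibition of aptamer binding above 40%, roughly 3 SD of noise, on plates passing a quality check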;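 note: median bead fluorescence of bound FAM aptamer so fluorescent compounds give negative values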
APOBEC3A inh = human APOBEC3A DNA deaminase inhibition. recombinant A3A, FAM/TAMRA ssDNA deamination fluorescence. AID 493011. 330,000 compounds, 0.41% hits. P31941. inhibition, % at 20 µM;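 active = at least 40% inhibition at 20 µM here, with at most 30% in a related deaminase screen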;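 note: plate controls were A3A with DMSO for no effect and wells lacking A3A enzyme for full effect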
APOBEC3G inh = blocks human APOBEC3G single-stranded DNA deamination; 330,000 compounds, 0.28% hits; inhibition, % at 20 µM; Q9HC16; recombinant A3G, ssDNA deamination FAM/TAMRA fluorescence;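 active = inhibition of at least 40% at 20 µM, with no more than 30% in the related APOBEC3A deaminase screen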;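 note: plate controls were DMSO wells with A3G for no effect and wells lacking A3G enzyme for full effect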
Target sequence (Q9HC16 whole entry, looked up): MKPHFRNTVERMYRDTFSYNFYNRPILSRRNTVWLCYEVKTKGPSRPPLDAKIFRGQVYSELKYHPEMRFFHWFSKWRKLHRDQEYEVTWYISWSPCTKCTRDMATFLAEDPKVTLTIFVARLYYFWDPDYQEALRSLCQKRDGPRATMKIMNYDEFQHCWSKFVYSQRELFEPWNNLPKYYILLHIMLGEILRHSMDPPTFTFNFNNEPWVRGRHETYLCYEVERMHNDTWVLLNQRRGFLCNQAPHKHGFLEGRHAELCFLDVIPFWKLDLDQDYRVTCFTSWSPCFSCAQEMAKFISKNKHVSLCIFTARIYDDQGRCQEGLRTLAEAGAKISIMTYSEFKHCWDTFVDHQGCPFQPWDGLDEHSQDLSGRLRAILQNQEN
GRK2 CP1 = confirmation of human GRK2 inhibitors displacing RNA aptamer | shares compounds with GRK2 aptamer HTS | bead-bound GRK2, FAM-aptamer displacement, flow cytometry | aptamer displacement, % at 10 µM | 2,000 compounds, 4% hits | AID 504451;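 active = aptamer displacement above 40%, near three times the noise of non-fluorescent compounds, on plates passing quality checks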;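 note: negative values mostly reflect intrinsic compound fluorescence rather than true enhancement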
Aptamer quench = quenches fluorescent RNA aptamer, GRK2 hit artifact; shares compounds with GRK2 aptamer HTS; Fluorescent RNA aptamer beads, quenching, flow cytometry; stronger effect = higher value; fluorescence change (kMESF span), kMESF (no concentration beside the values); 110 tested, under 10 active; AID 504521;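 active = compounds whose bead fluorescence drops by more than 37 kMESF across the dose range, marking them as dye quenchers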
Aptamer quench SP = quenches fluorescent RNA aptamer, GRK2 hit artifact; shares compounds with GRK2 aptamer HTS; Carboxyfluorescein RNA aptamer on beads, flow cytometry quenching; stronger effect = lower value; fluorescence response (% of DMSO), % at 10 µM; 2,000 tested, under 10 active; AID 504580;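 active = compounds that quench the bead-bound fluorescent RNA probe, cutting fluorescence to under half of the solvent control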;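 note: counterscreen run without GRK2 so only probe quenching by compound is measured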
GRK2 CP2 = human GRK2 inhibition confirmation, cherry pick 2. AID 504782. inhibition of aptamer binding, % at 10 µM. shares compounds with GRK2 aptamer HTS. bead-bound GRK2, FAM-aptamer displacement, flow cytometry. 360 tested, under 10 active;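 active = inhibition of aptamer binding above 40%, about triple the noise seen with nonglowing compounds, on plates passing quality control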;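 note: negative values mostly come from compounds that fluoresce themselves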
FAM quench SP = quenches fluorescent RNA aptamer, GRK2 hit artifact. 360 tested, under 10 active. carboxyfluorescein RNA aptamer beads, flow cytometry quenching; stronger effect = lower value. fluorescence response vs DMSO, % at 10 µM. shares compounds with GRK2 aptamer HTS. AID 588494;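 active = response vs DMSO under 50%, meaning signal dropped by over half, treated as fluorescence quencher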;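 note: labelled aptamer on streptavidin beads without GRK2 as a quench counter-screen; 100% = bead fluorescence of DMSO wells and lower means quenching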
FAM quench DR = aptamer fluorescence quenching in GRK2 powder counter-screen | Bead-bound FAM RNA aptamer fluorescence quenching, flow cytometry; stronger effect = lower value | shares compounds with GRK2 aptamer HTS | 35 tested, under 10 active | AID 588496 | fluorescence ratio to DMSO, % at 11.1 µM;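 active = compounds that dim the fluorescent label, raw bead signal shifting by over 33 units between lowest and highest dose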
* marks the source's active call; other numbers are inactive results; nt = no result shown. Most compounds without a hit are left out; they make up all but 1.4% or so of the library.

SMILES	VLA-4 inh	GRK2 aptamer HTS	APOBEC3A inh	APOBEC3G inh	GRK2 CP1	Aptamer quench SP	others
Cc1ccc2cc(CN(C(=O)c3ccco3)c3ccccc3C)c(=O)[nH]c2c1	-0.8	76.0*	7.3	-0.4	-3.4	97.7
O=C(CSc1nnc(CNC(=O)C23CC4CC(CC(C4)C2)C3)n1-c1ccc(F)cc1)Nc1ccc(F)cc1	-3.1	0.0	-2.3	-8.6	nt	nt
Cc1cc2ccccc2n1CCNC(=O)C1CCCCC1	-7.0	12.0	-1.5	1.6	nt	nt
CC1CN(S(=O)(=O)c2cccc(C(=O)Nc3ccc(S(=O)(=O)NC4=NCCCCC4)cc3)c2)CC(C)O1 (stereo not drawn)	-11.1	0.0	5.7	0.2	-3.4	98.2
O=C(Nc1ccc(Oc2ccccc2)nc1)C1CCN(Cc2ccccc2)CC1	16.1	0.0	0.0	-2.5	nt	nt
O=C(CCSCCC(=O)NCc1ccccc1)NCc1ccccc1	-11.7	87.0*	-7.3	-3.4	1.2	100.6
Cc1noc(C)c1COc1ccc(C(=O)NNC(=O)c2ccccc2)cc1	4.6	100.0*	1.6	-2.3	0.5	107.2
O=C(Nc1ccc(N2CCCC2)cc1)c1ccc(Br)o1	-113.0	0.0	-4.1	4.4	nt	nt
Cc1cc(C(=O)COC(=O)c2ccc(NC(=O)CC#N)cc2)c(C)n1CCc1ccc(F)cc1	-0.2	57.0*	2.0	-4.1	1.6	98.3
CCC(/C=C1\Sc2ccc(OC)cc2N1CC)=C\c1sc2ccc(OC)cc2[n+]1CCCS(=O)(=O)[O-]	-57.3	91.0*	2.3	-2.5	84.9*	107.6	Aptamer quench=1.7
O=C1C2C(c3cccc(/C=C/c4ccccc4)c3)CC=CC2C(c2ccc3ccccc3c2)N1Cc1ccccc1 (stereo not drawn)	16.6	0.0	0.1	2.5	-0.1	107.4
CSc1ccccc1C(=O)C1CCCN(C(=O)c2ccc(N3CCOCC3)cc2)C1 (stereo not drawn)	0.0	1.0	0.1	-8.7	nt	nt
COc1ccc(-c2cn[nH]c2N)cc1	8.3	63.0*	-4.2	-7.3	2.2	81.6
CCOCCc1nnc(NC(=O)C(C)Oc2ccccc2)s1 (stereo not drawn)	0.2	4.0	0.6	-6.6	nt	nt
CC(C)(C)c1ccc(C(=O)N2CCC(C(=O)NCCC3=CCCCC3)CC2)cc1	1.8	74.0*	0.0	-2.5	-0.6	120.2
S=C(c1ccc(-c2cccc(Cl)c2)o1)N1CCCCC1	10.3	2.0	-10.1	-6.3	nt	nt
CC(C)(C)c1ccc(C(=O)N2CCCN(C(=O)c3ccc(C(C)(C)C)cc3)CC2)cc1	9.5	1.0	-0.8	-1.3	nt	nt
CC(=O)Nc1ccccc1C(=O)C(=O)Nc1cccc(C(=O)NCc2ccc(C)cc2)c1	16.7	1.0	-3.1	-10.8	nt	nt
O=C(c1cccc2ccccc12)C1CCCN(C(=O)c2ccc(N3CCOCC3)cc2)C1 (stereo not drawn)	-1.5	3.0	2.1	1.3	-2.2	100.3
CCn1c(SCC(=O)Nc2cccc(S(=O)(=O)N(C)c3ccccc3)c2)nnc1C1CC1	10.5	3.0	-1.8	-6.4	nt	nt
NC(=O)Nc1ccc(C(=O)OCC(=O)Nc2cccc(S(=O)(=O)NC3=NCCC3)c2)cc1	-8.3	0.0	0.5	-0.7	nt	nt
CC1CCN(C(=O)c2[nH]cnc2C(=O)Nc2cccc(Cl)c2)CC1	14.8	0.0	-2.4	-5.7	-3.8	102.9	Aptamer quench=-11.5
CCC1CCCCN1CC(=O)Nc1cc(C)nn1-c1nc(C)cc(C)n1 (stereo not drawn)	-12.5	0.0	-2.7	-7.0	nt	nt
Cc1coc2c(C)c3oc(=O)c(CCC(=O)NCCCN4CCOCC4)c(C)c3cc12	18.6	0.0	-2.3	-10.2	-0.8	97.0
CC(=O)NCCC(=O)Nc1nc2c(ccc3ccccc32)s1	3.2	4.0	1.0	3.6	nt	nt	GRK2 CP2=8.1;FAM quench SP=100.0
Cc1cc(C)n2nc(-c3ccc(Cl)cc3)cc2n1	13.5	0.0	0.5	-4.9	nt	nt
